Results from the supplement of paper PMC6555819.

Key:
Assay in all cases: PBM binding z-score (relative to random genomic background probes); higher = stronger binding; sequences stand for … in GC…GCGATTGACAGCGTAGAATGAAGG
[1] = test system: FXR:RXRa (NR concentration 270 nM, RXRa partner concentration 90 nM)
How it was run: (§1)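 Probes were double-stranded and carried 34-nt variable regions with direct-repeat seeds, single-nucleotide variants, half-site ablations and random human genomic background sequences, printed on custom Agilent 4×180K protein-binding microarrays. Arrays were incubated 1 h with ligand-free nuclear receptor dimers in PBS pH 7.4, 2% milk, 0.02% Triton X-100, 1 mM DTT, 0.2 mg/mL BSA and 0.4 mg/ml salmon testes DNA. Antibodies against each partner (one per run) detected binding, and scanned fluorescence was regression-normalized. Binding z-scores use the random background probes as reference.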

[2] = test system: LXRa:RXRa (NR concentration 270 nM, RXRa partner concentration 90 nM)
How it was run: as §1

[3] = test system: LXRa homodimer (NR concentration 270 nM)
How it was run: as §1

[4] = test system: LXRb:RXRa (NR concentration 270 nM, RXRa partner concentration 90 nM)
How it was run: as §1

[5] = test system: LXRb homodimer (NR concentration 270 nM)
How it was run: as §1

[6] = test system: PPARa:RXRa (NR concentration 270 nM, RXRa partner concentration 90 nM)
How it was run: as §1

[7] = test system: PPARg:RXRa 270nM:90nM, anti-RXR (NR concentration 270 nM, RXRa partner concentration 90 nM)
How it was run: as §1

[8] = test system: PPARg:RXRa 30nM:10nM, anti-RXR (NR concentration 30 nM, RXRa partner concentration 10 nM)
How it was run: as §1

[9] = test system: PPARg:RXRa 90nM:30nM, anti-RXR (NR concentration 90 nM, RXRa partner concentration 30 nM)
How it was run: as §1

[10] = test system: PPARg:RXRa (NR concentration 180 nM, RXRa partner concentration 90 nM)
How it was run: as §1

Row | Sequence | PBM binding z-score [1] | PBM binding z-score [2] | PBM binding z-score [3] | PBM binding z-score [4] | PBM binding z-score [5] | PBM binding z-score [6] | PBM binding z-score [7] | PBM binding z-score [8] | PBM binding z-score [9] | PBM binding z-score [10]
1 | TCTTGTAGATCAAAGGTCAAGAAAGCCGAAGCCT | 4.71 | 5.21 | 2.41 | 5.03 | 1.25 | 6.32 | 9.37 | 8.45 | 10.1 | 
2 | ATCGAAAGGTCGTGACGTGAGTATACAGAAAGGC | 5.34 | 3.84 | -0.0538 | 3.03 | 0.128 | 4.8 | 3.82 | 1.41 | 2.77 | 
3 | TCTTGTAGATCAAAGCTTAAGAAAGCCGAAGCCT | -0.314 | 0.0464 | -0.571 | -0.365 | -0.532 | 0.317 | 1.5 | 2.55 | 2.08 | 
4 | CCAGACAGGTGAAAGGTAACTCCGTCTGGTACGC | 0.568 | 0.648 | -0.506 | 0.857 | -0.698 | 3.32 | 5.65 | 3.94 | 5.52 | 
5 | ATACGTAGGTTATCGGGTCATTCAGTTTGCGCAT | 3.01 | 3.2 | 1.41 | 2.88 | 1.18 | 3.58 | 3.39 | 0.883 | 2.46 | 
6 | AGTCAAAGTTCACTAGGCAACGTAAGATTCAGCT | 5.28 | 5.12 | 2.72 | 2.89 | 0.757 | 4.5 | 6.21 | 3.31 | 5.38 | 
7 | AAATGTAGGTTAAGGGTCATTCAGGTTGGTTCGC | 5.31 | 4.71 | 3.07 | 4.53 | 1.39 |  | 9.63 | 10.5 | 10.8 | 11.7
8 | TATACAGGGTCTAAGGCCAGAGTACGAATGTCGA | 0.41 | 0.239 | 0.14 | 0.157 | 0.936 |  | 1.86 | 0.951 | 1.51 | 1.09
9 | CCTACTGGGCCAAAGGTCATAGATTCCAATGCTC | 4.64 | 4.61 | 3.46 | 4.47 | 0.244 | 6.34 | 10.5 | 11 | 11.5 | 
10 | CGTCCAAGGTCAAAGGTCAGGGAAGAGATGACGG | 8.68 | 6.78 | 3.32 | 6.96 | 1.53 |  | 9.03 | 8.32 | 9.6 | 11
11 | CGTCCAAGGTCAGCAGGTGAGTGAAAGCGACGTG | 5.14 | 3.02 | -0.383 | 2.08 | -0.689 | 4.13 | 3.7 | 0.511 | 2.24 | 
12 | ACTCGGAGGGCAAAGGTCAGAGCTACGCCAGTGA | 5.79 | 5.11 | 1.08 | 4.14 | -0.447 | 6.1 | 8.48 | 8.91 | 9.51 | 
13 | CAAAGTAGGTCACCGGAAGGTCAAAGTCCGCATG | 6.09 | 6.41 | 5.29 | 5.63 | 1.43 | 6.43 | 8.21 | 6.7 | 8.45 | 
14 | ATATGTAGGTTAGCTGGGGTCATTCCGACTAGGC | 4.03 | 5.97 | 3.23 | 4.79 | 1.3 | 5.14 | 5.12 | 2.35 | 4.36 | 
15 | AGTCAAAGTTCAGGACGAGGTAAAGTAAAGCACG | 4.27 | 3.89 | 1.34 | 1.9 | 0.465 | 3.54 | 4.89 | 1.9 | 4.21 | 
16 | CCTACTGGGCCAAAAAGGCCATTGATGCCGATAA | -0.133 | -0.247 | -0.15 | -0.244 | -1.1 | 0.629 | 0.7 | -0.443 | 0.151 | 
17 | TCATATAGGTGAAAGGTGAAAGTCGGTGTGGTAA | 2.9 | 2.52 | 0.284 | 2.76 | 0.0843 | 6.44 | 9.98 | 10.2 | 12.3 | 
18 | AGTAAAAGTTCACTAGGTAACGTAAGATTCAGCT | 4.14 | 4.44 | 3.1 | 2.6 | 1.17 | 4.32 | 5 | 2.09 | 4.23 | 
19 | TCTGCTAGGTCAACGATGGTCAGCGAATCTGCTA | 3.19 | 2.8 | -0.293 | 1.24 | -0.382 |  | 3.03 | 1.79 | 2.4 | 2.51
20 | CGTCGAAGGTCAATGCTAGGTCAGTGAAAGCATT | 6.95 | 5.54 | 2.6 | 4.32 | 0.906 | 5.41 | 4.82 | 1.4 | 3.63 | 
21 | ATATGTAGGTCATCGGGTCATTCAGTTTGCGCAT | 6.61 | 5.82 | 4.84 | 4.74 | 1.76 | 6.46 | 8.12 | 6.72 | 8.81 | 
22 | TATACAGGGTCAAAGGGCAGAGTACGAATGTCGA | 7.38 | 6.55 | 3.16 | 5.44 | 3.33 | 6.52 | 8.53 | 7.25 | 8.56 | 
23 | CCTTACGGGTCTAGGTTATAGCACGGGTGGTACG | -0.122 | -0.0116 | 0.0619 | -0.517 | -0.281 | 0.0671 | -0.00243 | -0.428 | -0.39 | 
24 | CGAACTAGGTCAGAGCAGGACAGTGAAGGATGAT | 1.33 | 0.722 | -0.112 | 0.261 | -0.67 | 3.19 | 5.01 | 2.43 | 4.19 | 
25 | GGAACTAGGGCAAAGTTGATAGCATCTGTCGACG | -0.124 | -0.2 | -0.596 | 0.16 | -0.519 | 5.37 | 8.84 | 8.63 | 9.67 | 
26 | TAGCCTAGGTCATAGGCCAGTATACCACGCGAAC | 4.26 | 3.46 | 0.285 | 2.09 | -0.0669 |  | 4.54 | 2.36 | 4.03 | 4.51
